Shown are actives, neighbours in structure and some others; about 2.9% of the full set was active somewhere.
PfHsp90 set2 – growth inhibition of yeast expressing Plasmodium Hsp90. S. cerevisiae expressing PfHsp90, BacTiter-Glo ATP, 48 h; yeast lacking PDR1 and PDR3 efflux regulators. inhibition, % at 9.4 µM. 310,000 tested, 0.32% active;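 active means every replicate shows inhibition above about 80%, whatever the replicate mean, limit read from the data; inconclusive means mean inhibition reaches the set limit but some replicate falls short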;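 further: 0% = DMSO neutral controls and 100% = 20 µM radicicol positive controls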
Wnt bcat act – activates Wnt/beta-catenin signaling in a reporter cell assay; AID 743398; 300,000 tested, 1.2% active; activator, plate reader; activation, % at 9.35 µM; in the data active means activation above about 30%, passing the limit was not always enough; inconclusive means no clear call, values can overlap the other calls;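 further: 0% = neutral control wells and 100% = positive control wells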
MITF act – increases MITF-driven TRPM1 promoter luciferase signal | 300,000 tested, 0.75% active | SK-MEL-5 TRPM1-promoter luciferase, 24 h; % of positive control, neutral wells = 0 | activation, % at 12.5 µM;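 active means mean activation of at least 80% with every replicate also reaching 80%; inconclusive means mean reaches 80% but some replicate falls short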;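 further: 0% = neutral control wells and 100% = parthenolide positive control wells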
MITF TRPM1 inh – inhibitors of MITF-driven TRPM1 promoter in melanoma cells. inhibition, % at 12.5 µM. 330,000 tested, 0.83% active. SK-MEL-5 TRPM1 promoter luciferase, 24 h;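 active means mean inhibition across replicates of 60% or more, whatever share of single replicates reaches that level; inconclusive means some that reach 60%, reason not given; inactive means mean inhibition across replicates below 60%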
NSD2 inh – inhibitors of human histone methyltransferase NSD2; 310,000 tested, 0.54% active; O96028; NSD2 peptide methylation, AlphaScreen, 120 min; inhibition, % at 12.5 µM; in the data active means inhibition above about 50%
N-glyco inh – blocks N-linked glycosylation in D54 reporter cells | D54 ERlucT glycosylation luciferase reporter, 24 h; percent of 100 nM tunicamycin response | reporter increase, % at 12.5 µM | 360,000 tested, 0.23% active;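 active means mean luciferase reporter signal, scaled so untreated is 0 and the glycosylation-blocking control 100, at or above a set limit in every replicate; inconclusive means mean reaches the limit but not every replicate does; inactive means mean below the limit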;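 further: luciferase carries N-glycosylation sites so blocking glycosylation raises the light; 0% = median of neutral control wells and 100% = median of 100 nM tunicamycin wells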
AlphaScreen art – AlphaScreen assay artifact in NSD2 counter-screen | shares compounds with NSD2 inh | AlphaScreen artifact counterscreen, preloaded methylated H4 peptide | AC35, µM (titrated, usually from 10 µM), inactives show at the highest dose activity change, negative = signal loss | 1,500 tested, 9.4% active | AID 1053174; call rule not given here
* hit, by the source's call; ? = inconclusive; / = no result given; + = active, no number.

SMILES	PfHsp90 set2	Wnt bcat act	MITF act	MITF TRPM1 inh	NSD2 inh	N-glyco inh	AlphaScreen art
CCOC(=O)CC(NS(=O)(=O)c1ccc2[nH]cc(C(=O)O)c(=O)c2c1)c1ccc(OCC)c(OC)c1 (stereo unspecified)	-10.4	-1.4	5.2	-7.3	68.3*	1.0	-0.8%
Cc1nc(N)sc1-c1nnc(SCC(=O)Nc2ccccc2C(F)(F)F)n1C	-74.2	-5.1	-2.7	-1.6	125.4*	-1.1	0.1%
O=C(Nc1nnc(SCc2cccc3ccccc23)s1)C1COc2ccccc2O1 (stereo unspecified)	-10.5	0.0	1.7	-1.3	63.0*	2.4	-1.4%
CCOc1ccccc1N1CCN(C(=O)c2ccc3nc(N)sc3c2)CC1	22.6	2.7	11.3	-9.7	0.1	2.5	/
Fc1c(-c2ccc3ncnc(NCc4cccs4)c3c2)ccc2c1OCO2	/	/	/	/	-3.7	/	/
Cc1c(C)c2cc(Cl)c(O)c(CN(C)C)c2oc1=O	-45.8	-1.9	-9.4	9.2	118.7*	0.2	-2.0%
COc1ccc(/C=C/C(=O)Nc2ccc(OC)nc2)cc1	-37.9	-0.1	12.4	-6.9	-1.4	-2.0	/
CCCCCCSc1nsc(NC(C)=O)n1	2.8	/	66.6	-64.6	-2.1	0.8	/
CC(=O)Nc1ccc(S(=O)(=O)NC2=C(N3CCN(c4ccc(F)cc4)CC3)C(=O)c3ccccc3C2=O)cc1	-5.5	-1.1	-48.0	49.1	24.8	-0.8	/
COc1ccc(CNC(=O)[C@@H](Cc2ccccc2)NC(=O)[C@H]2O[C@@H](n3cnc4c(=O)[nH]c(N)nc43)[C@H](O)[C@@H]2O)cc1	/	-1.8	/	/	-1.4	/	/
COC(=O)c1c(SCC(=O)Nc2ccc(C)c(C)c2)nc(=O)[nH]c1C	11.2	13.3	-11.9	12.8	116.0*	3.0	-3.3%
COc1ccc(C2CC(=O)c3c(C)nc(N4CCN(c5ccccc5)CC4)nc3C2)cc1 (stereo unspecified)	/	1.1	/	-5.2	52.8*	-3.5	-5.6%
Cc1ccc(C(=O)NC(=C(Cl)Cl)S(=O)(=O)c2ccccc2)cc1	-1.9	9.2	14.2	-16.7	5.9	?	/
O=C(Nc1ccc2c(c1)OCCO2)c1cccc(S(=O)(=O)N2CCCCC2)c1	/	/	6.5	-2.3	0.2	-3.4	/
O=C1NC(=S)S/C1=C\c1cc2ccccc2nc1N1CCCCC1	108.1*	-0.2	/	12.0	83.3*	1.0	-8.7%
COC1=C(Nc2ccc(OC)cc2)C(=O)C(OC)=C(Nc2ccc(OC)cc2)C1=O	/	-0.9	-1.9	4.8	1.0	2.4	/
CCOc1ccc(-c2nnc(SCc3nc4ccccc4[nH]3)n2N)cc1	5.7	0.7	-1.2	1.9	71.9*	-0.9	-3.7%
Cc1ccc(-c2csc3nc(CN(C)Cc4ccccc4)[nH]c(=O)c23)cc1	-34.0	-1.7	4.7	-5.3	59.8*	0.3	2.3%
CC(=O)c1ccc(N(CC(=O)NCCc2ccccc2)C(=O)c2csnn2)cc1	8.6	-1.3	8.3	-12.5	70.4*	-0.2	-0.9%
CCN(CC)CCCNc1nc(CN2CCOCC2)nc2sc3c(c12)CCC3	18.0	-1.6	16.6	-17.7	54.3*	0.2	2.9%
Cc1ccc(C23CC4CC(CC(CC(=O)N5CCOCC5)(C4)C2)C3)cc1	68.3	1.6	-6.2	12.9	1.1	/	/
Nc1c(Br)cc(Br)c2c1[nH]c(=O)c1ccccc12	/	-8.1	/	/	73.1*	0.8	-7.7%
COc1cc(C(=O)NC2CCCc3ccccc32)cc(OC)c1OC (stereo unspecified)	-18.0	0.0	-9.2	13.9	102.2*	9.1	-4.4%
Nc1nnc(SCC(=O)c2ccc3c(c2)NC(=O)CO3)s1	35.0	-0.5	-7.4	12.0	6.0	-1.6	/
CC(C)(C)c1ccc(C#C[C@@H]2C=C[C@@H](O)[C@@H](CO)O2)cc1	/	10.0	/	/	-0.2	/	/
SMILES	PfHsp90 set2	Wnt bcat act	MITF act	MITF TRPM1 inh	NSD2 inh	N-glyco inh	AlphaScreen art
Cc1ccc(NC(=O)C2C3CCCCC32)cc1[N+](=O)[O-] (stereo unspecified)	27.2	15.7	54.5	-48.4	-0.2	-0.5	/
Cc1cnc(NC(=O)c2cccs2)s1	14.1	19.4	29.9	-28.7	1.0	-3.1	/
CCN(CC)CCNc1ncnc2c1sc1nc(N3CCCC3)c3c(c12)CC(C)(C)OC3	-32.0	-1.0	-43.6	40.3	80.0*	-10.9	-14.8%
O=C1c2cc(O)c(O)cc2OC(c2ccc(O)c(O)c2)C1O (stereo unspecified)	18.1	2.6	1.4	-5.1	68.1*	2.5	-11.4%
CCOC(=O)CCNC(=O)N1CCCC(N(C)CCc2ccccc2)C1 (stereo unspecified)	-23.5	-0.2	/	6.2	9.8	1.6	/
Cc1cc(-c2c(C(=O)N3CCOCC3)c(C)nn2-c2ccccc2)no1	-14.2	-0.9	-2.5	2.7	1.8	0.3	/
CCOC(=O)c1cccc(P(C)(C)=O)c1	-10.7	0.4	20.9	-20.8	78.6*	2.4	2.4%
CC(=O)C1=C(C)OC2(O)c3ccccc3C(=O)C12O (stereo unspecified)	/	-1.7	/	/	90.2*	1.9	-0.8%
CCOC(=O)CNC(=O)N1CCC(CCC(=O)N(C)Cc2ccccc2)CC1	-8.5	1.2	-5.7	7.0	65.0*	0.7	4.3%
COc1ccc(/C=C/C(=O)NCCSCc2ccco2)cc1	-0.8	/	12.8	-8.1	0.3	1.4	/
CN(C)c1cccc2c1C(=O)c1ccccc1C2=O	-8.3	-2.1	-3.9	4.5	60.1*	1.0	2.2µM*
CCN(CC)CCNc1ccnc2cc(Cl)ccc12	/	-3.1	15.2	-11.0	45.4	6.9	/
O=C(CSc1ccc(Cl)cc1)Nc1cc(-c2nc3ncccc3o2)ccc1Cl	/	-0.2	/	/	50.9*	/	-6.4%
COc1cccc(NC(=O)Cc2ccccc2)c1	-1.4	?	69.2	-69.6	/	-2.3	/
Cc1cc(NC(=O)c2ccccc2Cl)no1	3.9	15.4	59.7	-58.2	7.5	-2.4	/
CN(Cc1ccc2c(c1)CCCN2C)C(=O)[C@@H](Cc1ccccc1)NC(=O)[C@H]1O[C@@H](n2ccc(=O)[nH]c2=O)[C@H](O)[C@@H]1O	/	2.9	/	/	/	/	/
O=C1C2C3C=CC(C3)C2C(=O)N1c1ccccc1OS(=O)(=O)c1ccccc1 (stereo unspecified)	6.4	-2.4	5.6	-2.6	-1.5	0.9	/
COC(=O)C1CCN(C2=C(NS(=O)(=O)c3ccc(Cl)cc3)C(=O)c3ccccc3C2=O)CC1	11.3	2.9	-16.1	16.2	61.9*	5.5	7.82µM*
COCCNC(=O)C1(C)CCN(Cc2csc(-c3ccc(Cl)cc3)n2)C1 (stereo unspecified)	/	/	/	/	-1.3	-0.2	/
COc1ccc(Nc2ncnc3sccc23)cc1	3.3	8.8	73.2	-69.8	25.2	-4.6	/
CC(C)CNC(=O)OCc1cn(Cc2ccc(C(F)(F)F)cc2)nn1	/	/	/	/	0.2	/	/
CC1(C)OC2C(CO)OC(n3cnc4c(=S)nc(N)[nH]c43)C2O1 (stereo unspecified)	/	/	/	/	5.4	2.4	/
C/C(=N\NC(=O)c1cccc(S(=O)(=O)Nc2cccc(Cl)c2)c1)c1cccs1	-67.6	-3.6	2.6	-1.2	2.5	-0.4	/

Screens from PubChem.
